Screening results deposited in PubChem BioAssay by National Center for Advancing Translational Sciences (NCATS).
In the library only some 5.3% were active in any assay of this set; here they are far more common.
Tau fluor counter: Counterscreen qHTS for Inhibitors of Tau Fibril Formation, Fluorescence Polarization. Potency, µM (highest dose often 57.7 µM), for inactives: at the highest dose activity change, negative = decrease. AID 1463, 2008. tau K18 P301L Alexa594 fluorescence, heparin fibrillization. 0.93% of 280,000 active; also: potency is read from the fitted curve at half-maximal effect; nearly all actives have a fitted effect of over 55% in size
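Human tau K18 P301L (15 uM unlabeled, 0.24 uM Alexa 594-labeled) in 100 mM sodium acetate pH 7 with 20 uM heparin, 6 hr at 37 C. ThT 30 uM added, 1 hr ambient; Alexa 594 FP and total fluorescence read at 555/632 nm.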
FBPA coupling cs: qHTS Assay for Inhibitors of Fructose-1,6-bisphosphate Aldolase from Giardia Lamblia: Coupling assay counterscreen; AID 2472, 2010; activity change, negative = inhibition, % at 58.2 µM, hits read low; 0.67% of 290,000 active; coupling enzyme system counterscreen, AmpLite Red fluorescence; in the data active = activity change below about -30%
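Compounds tested against the coupling enzymes alone at 57.5 uM final; readout was AmpLite Red fluorescence (525/598 nm) after 20 min at RT.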
Tau ThT inhib: qHTS for Inhibitors of Tau Fibril Formation, Thioflavin T Binding; recombinant tau K18 P301L, heparin-induced fibrillization, ThT fluorescence; 2.1% of 270,000 active; Microtubule-associated protein tau (Homo sapiens), P10636; Potency, µM (series often up to 57.4 µM), for inactives: at the highest dose activity, negative = inhibition, actives largely listed as inhibitors; also: potency is read from the fitted curve at half-maximal effect; nearly all actives have a fitted effect of over 55% in size
Target sequence (P10636 561-689 P618L limits assumed): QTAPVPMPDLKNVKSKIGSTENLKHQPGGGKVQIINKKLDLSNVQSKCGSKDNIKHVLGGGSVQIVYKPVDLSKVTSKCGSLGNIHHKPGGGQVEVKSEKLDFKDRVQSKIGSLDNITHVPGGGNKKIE
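Fibril formation assay: tau K18 P301L at 15 uM with trace Alexa 594 label, heparin inducer 20 uM, pH 7 sodium acetate buffer, 37 C for 6 hr; endpoint ThT signal.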
Tau FP inhib: qHTS for Inhibitors of Tau Fibril Formation, Fluorescence Polarization; Microtubule-associated protein tau (Homo sapiens), P10636; K18 P301L tau heparin fibrillization, Alexa594 FP, 6 h; Potency, µM (titrated, usually from 57.7 µM), for inactives: at the highest dose activity, negative = inhibition, hits mostly inhibitors; 0.39% of 280,000 active; AID 1468, 2008; also: potency is read from the fitted curve at half-maximal effect; nearly all actives have a fitted effect of over 55% in size
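Compound effects on tau fibrillization are measured by Alexa 594 fluorescence polarization (ex 555, em 632 nm). K18 P301L tau is used at 15 uM with 0.24 uM labeled tracer, and 20 uM heparin induces aggregation over 6 hr at 37 C.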
KDM4E inh: qHTS Assay for Inhibitors of Human Jumonji Domain Containing 2E (JMJD2E); Lysine-specific demethylase 4E (Homo sapiens), B2RXH2; JMJD2E catalytic domain, FDH-coupled NADH fluorescence (FDH is formaldehyde dehydrogenase); Potency, µM (series often up to 57.1 µM), without a hit: at the highest dose activity change, negative = inhibition, most hits filed as inhibitors; 1.6% of 230,000 active; AID 2147, 2009; active = well fitted inhibition curve with a large enough effect, not every such curve was filed as active; inconclusive = small, poorly fitted or top-dose-only effect, or another doubt; inactive = no such curve, though single readings can be large or run the other way;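 also: potency is read from the fitted curve at half-maximal effect; 0% = wells with enzyme and -100% = buffer wells without enzyme; nearly all actives have a fitted effect of over 50% in size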
Target sequence (B2RXH2 1-337 limits assumed): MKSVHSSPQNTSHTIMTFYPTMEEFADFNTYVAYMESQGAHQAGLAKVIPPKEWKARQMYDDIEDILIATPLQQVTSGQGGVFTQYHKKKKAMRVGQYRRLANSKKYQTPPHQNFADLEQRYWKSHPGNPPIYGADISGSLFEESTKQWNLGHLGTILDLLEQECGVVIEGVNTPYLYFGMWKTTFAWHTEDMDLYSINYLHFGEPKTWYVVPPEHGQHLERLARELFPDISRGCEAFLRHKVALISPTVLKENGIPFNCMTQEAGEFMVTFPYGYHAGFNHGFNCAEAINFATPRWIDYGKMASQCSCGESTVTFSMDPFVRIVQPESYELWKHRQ
Sfp PPTase inh: qHTS Assay for Inhibitors of Bacillus subtilis Sfp phosphopantetheinyl transferase (PPTase). Biochemical Sfp PPTase activity, qHTS. Potency, µM, for the others: largest response in the series, negative = inhibition, hits mostly inhibitors. 3.5% of 310,000 active. AID 1490, 2009;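 also: the enzyme is Sfp with the accession as filed and its product quenches rhodamine fluorescence; potency is read from the fitted curve at half-maximal effect; 0% = enzyme reaction without inhibitor and -100% = no enzyme wells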
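Compounds were incubated with enzyme (final 15 nM) for 15 min at room temperature before substrate addition started the reaction. Fluorescence at 525 nm excitation, 598 nm emission was recorded immediately and after 30 minutes.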
Numbers without * were called inactive; ? = inconclusive; . = no result given; [ ] = another dose, or the depositor's remark. Unless noted, calls follow the shape of the dose curve; as a rule, active = well fitted curve in the direction sought with a large enough effect; inconclusive = small, poorly fitted or top-dose-only effect, or another doubt; inactive = no such curve, though single readings can be large; an effect the other way counts as inactive or inconclusive. Unless noted, % is scaled to controls: 0 for no effect and ±100 for the full control effect.

SMILES	Tau fluor counter	FBPA coupling cs	Tau ThT inhib	Tau FP inhib	KDM4E inh	Sfp PPTase inh
C=CCn1c(-c2cc(-c3ccccc3)sc2N)n[nH]c1=S	?	-1	?	16%	-17%	79µM*
CCc1ccc(NC(=O)Cn2c(=O)n(CCCCC(=O)NCc3ccc4c(c3)OCO4)c(=O)c3ccccc32)cc1	-23%	.	-1%	?	.	.
COc1cc(OC)cc(-c2nc3n(n2)C(c2ccccc2)C(C(N)=O)=C(C)N3)c1 (centres undefined)	-1%	.	-3%	0%	.	.
Cc1cc(Nc2cccc(F)c2)nc(NCc2ccccc2)n1	16µM*[quencher]	-6	0%	?	-17%	56µM*
COc1ccc([N+](=O)[O-])c(OC)c1C(=O)NC(=O)Nc1nc(C)cc(C)n1	3%	-8	2%	3%	-1%	3%
CCOC(=O)CN1C(=O)c2cccnc2Oc2ccccc21	0%	.	1%	-4%	.	.
CC[C@@H](C)[C@H](NS(=O)(=O)c1cccc2ccccc12)C(=O)N[C@H](C=O)Cc1c[nH]c2ccccc12	?	.	?	3%	.	?
O=S(=O)(c1ccc(S(=O)(=O)N2CCCC2)cc1)N1CCCCC1	.	-3	.	.	.	2%
COc1ccc(OCC(=O)NNC(=S)NC(=O)c2ccc([N+](=O)[O-])cc2)cc1	.	6	.	.	.	32µM*
Cc1ccc(Cn2c(CNS(=O)(=O)c3c(C)cc(C)cc3C)nc3cccnc32)cc1	-11%	.	-11%	6%	.	.
CCCn1c(=NC(=O)c2ccco2)c(C(=O)OCC)cc2c(=O)n3ccccc3nc21	1%	3	-6%	4%	?	?
CCCCN=C1NN=C(c2cc3ccccc3o2)CS1	-27%	4	?	-5%	25µM*	-14%
O=S(=O)(c1ccc2nc(-c3ccccc3)[nH]c2c1)N1CCN(c2cccc(Cl)c2)CC1	?	-1	-4%	?	4%	15%
Cc1ccc(S(=O)(=O)c2nnn3c2nc(Nc2ccc(C(C)C)cc2)c2sccc23)cc1C	?	.	16%	13µM*	.	.
Oc1c(C(c2ccccc2)N2CCc3ccccc3C2)sc2ncnn12 (centres undefined)	-2%	-5	4%	-3%	-2%	79µM*
CCOc1ccc(-c2nc(C)c(C(C)=O)n2O)cc1	-9%	-6	?	0%	?	18µM*
CCNc1ncc2nc(-c3ccc(Cl)cc3)c(=O)n(-c3ccc(OC)cc3)c2n1	.	0	.	.	.	31%
COc1ccccc1N1CCN(CC2CN3C(=O)N(C)c4ccccc4C3=N2)CC1 (centres undefined)	0%	.	-4%	8%	.	6%
Cc1ccc(NS(=O)(=O)c2ccc3nc(-c4ccccc4)[nH]c3c2)c(Br)c1	?	.	8%	?	.	.
O=C1N/C(=N\N=C\c2ccco2)SC1Cc1ccccc1[N+](=O)[O-] (centres undefined)	?	2	7.1µM*	?	-12%	-5%
O=C(/C=C/c1cccc([N+](=O)[O-])c1)Nc1cccc(NC(=O)c2cccs2)c1	13µM*[quencher]	-3	?	?	2%	31%
O=C(O)c1ccc(/C=N/Nc2ncc(C(F)(F)F)cc2Cl)cc1	-12%	-1	-12%	-3%	-12%	28µM*
CCOC(=O)c1cc2c(=O)n3ccccc3nc2n(Cc2ccco2)c1=NC(=O)c1ccccc1OC	-21%	1	?	-17%	?	35µM*
